Consider 70 compounds from PubChem BioAssay AID624483 (NMMLSC, 2012).

The structures appear in SMILES notation. About 11,000 (3.1%) of roughly 360,000 compounds were called active. Not shown: some 2% with an inconclusive outcome. Shown is part of a subset that was picked to be rich in actives. Unmarked numbers belong to inactive results. Cut-off read from the data, not from the text of the source: active = fluorescence intensity above about 16000; inconclusive = no clear call, values can overlap the other calls; inactive = below that.

The nature of the assay: counter-screen for toxin protease inhibitors: compound fluorescence, primary screen, artefact control for toxin protease inhibitor project, biochemical, multiplex microsphere, HTS (AID 624483). The note with it: compound autofluorescence counterscreen, microsphere flow cytometry; stronger effect = higher value.
Take `Cc1cc2c(c(=O)n1Cc1ccco1)C(c1ccccc1)C(C#N)=C(N)O2` (stereo not given): the fluorescence intensity is 23400 (active). To `O=C(c1cc(-c2ccc(Cl)cc2)on1)N1CCN(c2ccccc2)CC1` belongs 4120. To `Cc1nc2nc(C)c(CCC(=O)N3CCC4(CC3)OCCO4)c(C)n2n1` belongs 8020.

For the compound `CN(C)C(CNC(=O)c1cccc(S(=O)(=O)N2CCc3ccccc3C2)c1)c1ccccc1` (stereo not given), the fluorescence intensity is 4070. In the case of `COc1cccc(N(CC(=O)NC2CCCC2)C(=O)Cn2nnc(-c3ccc(C)o3)n2)c1` it was 5040. To `Cc1ccc(SCC(=O)NC(=O)NCc2ccco2)c(C)c1` belongs 19200 (active). To `CC1=C(C(=O)OCC2CCCCC2)C(c2ccc(F)cc2)NC(=O)N1` (stereo not given) belongs 3520.

As for `CC(C)(C)Nc1c(N)c(=O)oc2ccccc12`, the fluorescence intensity is 17700 (active).

As for `COc1c(F)c(F)c(C(=O)O)c(Nc2ccccc2C)c1F`, the fluorescence intensity is 21400 (active). In the case of `CC(C)CCNC(=O)CN(C(=O)Cn1nnc(-c2ccc(F)cc2)n1)C1CCCC1` it was 7590. To `O=C(NCc1ccccn1)[C@@H]1CCCN1C(=O)[C@@H]1CCCN1C(=O)c1ccccc1` belongs 5750; to `O=C(Nc1cccc(-c2nnc(-c3ccccc3)o2)c1)C1CCCO1` (stereo not given), 8340. Consider `COc1cccc(NC(=O)Nc2ccc(F)cc2)c1`, for which the fluorescence intensity is 3940. To `c1cc(-c2ccc3[nH]ccc3c2)n2ccnc2c1` belongs 3500; to `COc1ccc(S(=O)(=O)n2cnc3ccccc32)c(C)c1`, 3080; to `CCc1nc2c(OCc3ccc(C(=O)OC)cc3)cccn2c1N(C)C(=O)C(C)C`, 3990. As to `Cc1ccc(N2C(=O)CC(Nc3cccc4ccccc34)C2=O)cc1` (stereo not given), the fluorescence intensity was 3720. In the case of `CCOC(=O)c1sc(NC(=O)CSc2nc(C)cc(C(F)(F)F)n2)c(C#N)c1C` it was 20700 (active); in that of `COCCn1c(C)cc(C2=NNC(=Nc3ccc(F)cc3)SC2)c1C`, 20800 (active). In the case of `O=C(NCCc1csc(-c2ccccc2)n1)c1ccccc1F` it was 3720; in that of `COC(=O)Nc1ccc(S(=O)(=O)N(C)CC(F)(F)C(F)F)cc1`, 3990. In the case of `O=C(CN1CCN(c2ccc(F)cc2)CC1)Nc1cccc(C(F)(F)F)c1` it was 2100. Regarding `CCOC(=O)C1C(=O)NCC1c1ccccc1` (stereo not given), the fluorescence intensity is 9370. In the case of `CN(CC(=O)Nc1c(Cl)cccc1Cl)C(=O)CNC(=O)C1CCCCC1` it was 4800; in that of `Cn1nc(C(F)(F)F)c(C(=O)Nc2cccc(C(F)(F)F)c2)c1SCc1ccc(Cl)cc1`, 18600 (active); in that of `Cc1ccc2c(O)c(Cc3ccccc3)c(=O)[nH]c2n1`, 3740. On to `Nc1cccc(-c2cncc(N3CCN(Cc4ccccn4)CC3)n2)c1`, for which the fluorescence intensity was 3020. In the case of `Cc1ccc(S(=O)(=O)N(C)CC(=O)OCC(=O)N2CC(=O)Nc3ccccc32)cc1` it was 4160; in that of `CN(C(=O)CN1C(=O)CCSc2ccc(S(=O)(=O)N3CCCC3)cc21)c1ccccc1`, 5730. To `Cc1cc(S(=O)(=O)NCc2ccccn2)c(Cl)cc1Cl` belongs 3790; to `COc1ccc(NC(=O)CSc2nc(NS(=O)(=O)c3ccc(C)cc3)cc(=O)[nH]2)cc1`, 19100 (active); to `O=C(c1cc(S(=O)(=O)N2CCOCC2)ccc1Cl)N1CCOCC1`, 5390. In the case of `Cc1ccccc1CS(=O)(=O)CC1(O)CCN(C(=O)c2cccc(C(F)(F)F)c2)CC1` it was 20100 (active); in that of `Cc1ccn(CC(=O)N2N=C(C(F)F)CC2(O)C(F)F)n1` (stereo not given), 2400; in that of `Cc1cc(C)n2c(Nc3c(C)cccc3C)c(CCc3ccccc3)nc2n1`, 5430. As to `O=C(COc1ccc2oc3c(c2c1)CCCC3)Nc1ccccn1`, the fluorescence intensity was 3750. With `N[C@@H](Cc1ccccc1)C(=O)N1CCOCC1`, the fluorescence intensity is 3920. In the case of `Cc1ccccc1OCC(=O)NCC(=O)OCC(=O)c1ccc2ccccc2c1` it was 10600; in that of `Cc1cc(C)c(C)c(S(=O)(=O)Nc2cccnc2)c1C`, 6330; in that of `CNC[C@H]1OCc2cnnn2CCCC(=O)N([C@H](C)CO)C[C@@H]1C`, 4160. In the case of `COC(=O)c1cccc(NC(=O)CSc2nc(C)cc(=O)[nH]2)c1` it was 19300 (active). For `C[C@H]1CN([C@@H](C)CO)C(=O)Cc2cc(NS(C)(=O)=O)ccc2O[C@@H]1CN(C)CC1CC1`, the fluorescence intensity is 3570. To `O=c1[nH][nH]c2c1[C@H](c1ccc(Cl)cc1)O[C@H](CCc1ccccc1)C2` belongs 5920; to `COC(=O)c1ccc(S(=O)(=O)N2CCc3ccccc3C2)cc1`, 3480; to `COc1ccc(CCCc2nnc(SCc3nc4ccccc4c(=O)[nH]3)n2C)cc1`, 4610.

Turning to `O=C(COc1ccc(Cl)cc1)Nc1ccc2c(c1)OCO2`, the fluorescence intensity is 3940. Consider `CCOC(=O)[C@]12CCC=C1N(Cc1ccccc1)C(=O)[C@H](CC(=O)N1CCCC1)C2`, for which the fluorescence intensity is 5780. To `CC(=O)Nc1nc(C)c(Cc2ccccc2)c(=O)[nH]1` belongs 2420; to `CC(=O)NC(=S)NNC(=O)c1ccc(Br)cc1`, 4310; to `COc1ccc2c(c1)CCc1c(C(=O)N3CCCC3)noc1-2`, 21100 (active). In the case of `CC1(C(=O)NS(=O)(=O)Cc2cccc(Cl)c2)CCN1C(=O)Cc1ccccc1` (stereo not given), the fluorescence intensity is 3480.

For `COc1ccc(/C=C/C(=O)c2c(O)cc(OC)cc2OC)cc1`, the fluorescence intensity is 5700. To `CC(C)Cn1cnc2c1c(=O)n(CC(O)c1ccccc1)c(=O)n2CC(C)C` (stereo not given) belongs 16100 (active); to `COc1ccc(/C=C2/CCCc3ccccc3C2=O)cc1`, 3030. Regarding `CC(C)(C)Cc1c(C2CCCCC2)nc2ccc(Br)cn12`, the fluorescence intensity was 5440. To `Cc1cc2ccccn2c1C(=O)c1cccc(S(=O)(=O)N2CCOCC2)c1` belongs 4300. In the case of `Cc1ccc(C(=O)c2ccc(N3CCN(C)CC3)c([N+](=O)[O-])c2)cc1` it was 2490; in that of `COc1ccc(-c2ccc(Nc3ccc(S(=O)(=O)N4CCCC4)cc3)nn2)cc1OC`, 22500 (active); in that of `CCOC(=O)c1sc(NC(=O)c2sc(C)nc2C)nc1C`, 3060. In the case of `CCOc1ccc(C(=O)Nc2ccc(S(=O)(=O)Nc3cc(C)on3)cc2)cc1` it was 3660. As for `Cc1cc(C(=O)COc2ccc(Br)cc2F)c(C)n1C1CC1`, the fluorescence intensity was 4210. Regarding `CCC(=O)N(Cc1ccccc1)c1ccccn1`, the fluorescence intensity was 20800 (active). In the case of `COc1ccc([C@H]2CC(=O)C[C@@H](CCn3cc(CC4CCCC4)nn3)O2)cc1` it was 5900; in that of `Cc1ccc(-n2c(CNc3ccc(F)cc3)nnc2SCC(=O)N2CCOCC2)cc1`, 4740; in that of `CCOc1cc(-c2nc3cc(C)ccn3c2NCC2CCCO2)ccc1O` (stereo not given), 4290. To `CCCOc1ccccc1C1CC(=O)Nc2cc3c(cc21)OCO3` (stereo not given) belongs 3540. In the case of `O=C(Oc1ccc(-c2nc(-c3ccccn3)no2)cc1)c1ccccc1` it was 3190. As for `CCOC(=O)Nc1ccc2c(c1)N(C(=O)CCN1CCN(CCO)CC1)c1ccccc1CC2`, the fluorescence intensity was 5290. In the case of `CCOc1ccc(NC(=O)N(CC(C)C)CC(C)C)cc1` it was 20300 (active); in that of `COCCNS(=O)(=O)c1cc(Br)ccc1OC`, 24900 (active).
